Assay outcomes as filed in PubChem.
Hits are enriched below; roughly 4.1% of the tested compounds scored in any of these assays.
ssDAF-12 act: activators of S. stercoralis DAF-12 nuclear receptor. actives 1% (n = 370,000). HEK293 ssDAF-12/GRIP1 lit1-tk-luc reporter, luminescence; % of 3 µM dafachronic acid response. activation, % at 6.8 µM;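 active means activation above the mean over all tested compounds plus 3 SD, cut at about 0.9% in these data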;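 further: 0% = DMSO-only wells and 100% = 3 µM delta7-dafachronic acid wells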
hcDAF-12 act: activates DAF-12 receptor from parasite H. contortus; HEK293 hcDAF-12 lit1-tk-luc reporter, luminescence; 0% DMSO, 100% Δ7-dafachronic acid; activation, % at 6.8 µM; actives 1.4% (n = 370,000);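 active means activation above the mean of all tested compounds plus 3 SD, cut at about 5.5% in these data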;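 further: 100% = response to 3 µM Δ7-dafachronic acid high control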
DAX1 inh-1: inhibits human nuclear receptor DAX1 | P51843 | HEK293 Gal4-DAX1 luciferase reporter, luminescence | inhibition, % at 6.75 µM | actives 0.99% (n = 340,000) | AID 504766;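 active means inhibition above the mean over all tested compounds plus 3 SD, cut at about 4.2% in these data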;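 further: 0% = DAX1-transfected cells with DMSO and 100% = empty-vector control cells with DMSO; inhibition shows as a rise in luminescence from relieved DAX1 repression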
Target sequence (P51843 207-470 limits assumed): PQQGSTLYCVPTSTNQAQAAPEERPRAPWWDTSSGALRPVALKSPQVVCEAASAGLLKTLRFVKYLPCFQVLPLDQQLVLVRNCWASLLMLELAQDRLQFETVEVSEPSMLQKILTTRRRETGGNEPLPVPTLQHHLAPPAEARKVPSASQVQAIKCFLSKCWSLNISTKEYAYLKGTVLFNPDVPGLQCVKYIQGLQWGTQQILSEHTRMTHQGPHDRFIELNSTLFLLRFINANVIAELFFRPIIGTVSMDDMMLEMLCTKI
hgDAF12 agonist: hgDAF-12 agonism, primary luciferase screen; HEK293 GAL4-hgDAF12 UAS-luciferase reporter, agonist luminescence; normalized to butyrate control; activation, % at 6.8 µM; actives 1.8% (n = 370,000);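 active means activation above a cutoff set at the mean of all screened compounds plus 3 SD, cut at about 10% in these data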;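 further: 0% = DMSO wells and 100% = sodium butyrate wells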
DAX1 inh-2: blocks DAX1 repression of SF-1 activated StAR promoter | HEK293T StAR-luciferase reporter, SF-1/DAX-1 repression relief | actives 1.1% (n = 370,000) | AID 652010 | inhibition, % at 6.8 µM;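 active means inhibition above the mean over all tested compounds plus 3 SD, cut at about 3.6% in these data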;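 further: 0% = DAX-1 cells with DMSO and 100% = cells lacking DAX-1 with DMSO; higher inhibition means more luminescence from relief of DAX-1 repression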
* marks the source's active call; other numbers are inactive results; x = no result given.

SMILES	ssDAF-12 act	hcDAF-12 act	DAX1 inh-1	hgDAF12 agonist	DAX1 inh-2
CCOc1ccc(Nc2ccc(N3C(=O)CCC3=O)cc2[N+](=O)[O-])cc1	-1	6.2*	2	2	0
O=C(Cc1ccccc1)NCC1CCCO1 (stereo not drawn)	-1	-1	0	0	0
COC/C=C/C1=CC2=CC(=O)C(C)(OC(=O)c3cnc4ccccc4n3)C(=O)C2=CN1CCCCO (stereo not drawn)	-1	0	4.2*	-1	0
Cc1ccc2c(c1)NC(=O)C(CC(=O)NC1CCCCC1C)O2 (stereo not drawn)	-2	0	4.8*	-1	0
CC(=O)Nc1c(NC(=O)CC#N)[nH]c2c(c1=O)c(=O)n(C)c(=O)n2C	-1	2	0	1	0
Cc1cc(C)c2nc3sc(C(=O)N4CCOCC4)c(N)c3cc2c1	0	5.7*	-2	1	4.1*
CCCCCC[C@@H](CC)CN(C(=O)Oc1ccccc1)c1ccccc1	-1	-1	x	-3	0
O=C(CNC(=O)c1ccc(F)cc1)c1ccc(Cl)cc1	0	3	1	11*	1
O=[N+]([O-])c1nn(-c2ccccc2)n(O)c1=NCc1ccc2c(c1)OCO2	-1	2	1	4	1
CCCCCCCCN1C(=O)[C@@H](CC(=O)N2CCCCC2)C[C@@]2(C(=O)OC)C1=C[C@H](C(C)(C)C)O[C@@H]2C	-1	-1	x	-1	1
COc1cc(NC(=S)NCCc2ccccc2)c(OC)cc1NC(=O)C(C)C	1.9*	-2	0	-1	-1
O=C(Cc1ccccc1)c1ccc(O)cc1O	-1	-2	0	1	-3
C=CCNC(=O)Nc1ccc2c(c1)[C@]1(CC(=O)N(CC(C)C)C1c1ccccc1)C(=O)N2C (stereo partly drawn)	-1	-2	x	0	0
O=C1CCCCCN1CP(=O)(O)CN1CCCCCC1=O	-1	-1	3	13*	0
Cc1ccccc1Cn1cc(CN2[C@@H](CC(C)C)COc3cc(Br)ccc3S2(=O)=O)nn1	-1	-2	x	-1	-1
CCOc1cc(/C=C2/SC(=S)N(CC(=O)O)C2=O)ccc1OC(=O)c1cccs1	-1	0	5.2*	-4	-1
CC(=O)N(/C=C1\SC(=S)N(c2ccccc2)C1=O)c1ccccc1	1.9*	0	0	-2	0
O=C(Nc1cccc(-c2cn3c(n2)SCC3)c1)c1ccc2ccccc2n1	0	4	-1	12*	3
c1ccc2oc(C3=NNC(=NC4CC4)SC3)cc2c1	0	6.8*	2	7	1
CS(=O)(=O)c1cccc(OCCCN2CCC(C(O)(c3ccccc3)c3ccccc3)CC2)c1	-1	1	x	0	1
O=C(/C=C/c1c(F)cccc1Cl)Nc1ncccn1	0	5	4.6*	6	2
CCc1ccc(-n2ncc(Cl)c(Oc3ccc(OC)cc3)c2=O)cc1	-2	-1	x	0	x
Cc1cc(NC(=O)c2cc(C)on2)no1	0	3	0	0	-1
COc1ccc(Cn2c(=N)c(C(=O)NCC3CCCO3)cc3c(=O)n4ccccc4nc32)cc1 (stereo not drawn)	-1	5.7*	1	7	-1
Cc1ccccc1-c1cnn(-c2cccc([N+](=O)[O-])c2)c1N	-1	-1	0	3	0
SMILES	ssDAF-12 act	hcDAF-12 act	DAX1 inh-1	hgDAF12 agonist	DAX1 inh-2
O=C(Nc1ccc(Nc2cccnc2)cc1)c1c[nH]c2ccccc12	-1	0	x	-1	0
O=C(CCc1nc2ccccc2s1)NCc1ccccc1F	-1	2	0	-2	0
O=C(NNc1nc2ccccc2s1)c1ccccc1F	0	5.8*	0	-1	0
Cc1ccc(OCCN(C)C(=O)C2CCC(=O)N(CCCN3CCOCC3)C2)cc1 (stereo not drawn)	-1	0	0	0	0
COC(=O)[C@]12C[C@H](CC(=O)N3CCCC3)C(=O)N(Cc3ccc(Cl)cc3Cl)C1=C[C@H](COCc1ccccc1)O[C@@H]2C	-2	-4	x	-4	-1
Cc1ccc(C23CC4CC(CC(CN)(C4)C2)C3)cc1	0	2	4.9*	0	0
O=C(Cn1nnc(-c2ccccc2)n1)Nc1ccc2c(c1)OCO2	-1	1	0	1	1
NC(=O)CCn1c(C(=O)c2cccc([N+](=O)[O-])c2)c2ccccc2[n+]1[O-]	1.1*	3	0	1	1
CC1CCN(c2ccc(NC(=O)c3cccnc3Cl)cc2)CC1	-1	0	2	12*	1
CSc1ccc(/C=N/NC(=O)COc2ccc(Br)cc2Cl)cc1	0	0	0	-1	0
COc1ccc(Cl)cc1-c1nc(SCC(=O)NC(C)C(C)C)n[nH]1 (stereo not drawn)	-2	-1	7.3*	0	0
Cc1cccc(C)c1NCc1n[nH]c(=S)n1-c1ccccc1	-1	0	4.7*	3	0
FC(F)(F)c1cc(CNC2CCC23CCCCC3)ccc1Cl (stereo not drawn)	-2	0	x	1	x
CC(=O)Nc1ccc(OCc2ccc3c(c2)OCO3)cc1	0	5	4	12*	1
O=C(Nc1ccc2c(c1)CCC2)c1c(F)cccc1Cl	0	3	1	10	2
Clc1ccc(OCc2nnc(-c3ccccc3Br)o2)cc1	2.1*	0	0	0	0
COc1ccccc1CCC[C@@H](CCS(=O)(=O)C(C)C)CC1CCCCC1	2.2*	-1	x	-1	-1
CCOC(=O)[C@@]12CCCC3=C1N(CCC3)C(=O)[C@H]2CC(=O)NCc1cccs1	-1	0	x	-1	-1
Cc1c(NC(=O)Nc2ccc3c(c2)OCO3)cccc1[N+](=O)[O-]	-1	2	1	8	2
COC(=O)C1C/C(=N\NS(=O)(=O)c2ccc(C)cc2)c2ccccc2C1 (stereo not drawn)	-1	-1	0	-1	-3
CCC(C)NC(=O)C1CCN(S(=O)(=O)c2ccc3[nH]c(=O)oc3c2)CC1 (stereo not drawn)	-1	-1	x	-2	1
COc1ccc(Nc2n[nH]c(N)c2C(N)=O)cc1	-2	0	14*	-2	1
COC(=O)[C@H](C(C)C)N1CCc2nnn(CC3CCCCC3)c2-c2ccccc2S1(=O)=O	-1	-4	x	-1	0
O=c1[nH][nH]c2c1[C@H](c1ccc(F)cc1)O[C@H](CCc1ccccc1)C2	-1	1	x	1	1
O=c1[nH][nH]cc1C=Nc1ccc(Oc2ccccc2)cc1	6.9*	-2	0	1	0
OCCN1CCN(c2cc(C(F)(F)F)nc3c(F)cccc23)CC1	0	0	1	1	-1
C[C@H]1[C@@H](OC(=O)Nc2cc(Cl)ccc2Cl)CC[C@@]23CCCN2C(=O)CCC[C@@H]13	-2	-1	x	2	x
Clc1ccc(-c2nnc(NC3=NCCCCC3)o2)cc1	0	6.1*	-2	8	4
